Holding throughout (assay): protein-binding microarray (PBM); PBM: ~300 nM protein, 6 mM HEPES pH 7.8, 80 mM KCl, 0.5 mM EDTA, 0.5 mM EGTA, 6% glycerol, 35 ng/ul poly-dIdC, 1% milk, 1 h, room temperature; Ap Aiptasia and Nv Nematostella (sea anemones) / Co Capsaspora / Aq Amphimedon (sponge) / Dm Drosophila / Hu human; RHD is the Rel homology domain; high values mean tight binding
Common to all, as to conditions: dsDNA, one strand shown

For one test, the target named is T1, GST-Ap-NF-kB RHD (Exaiptasia pallida (Aiptasia), UniProt A0A913YAJ5 2-422).
T1 sequence: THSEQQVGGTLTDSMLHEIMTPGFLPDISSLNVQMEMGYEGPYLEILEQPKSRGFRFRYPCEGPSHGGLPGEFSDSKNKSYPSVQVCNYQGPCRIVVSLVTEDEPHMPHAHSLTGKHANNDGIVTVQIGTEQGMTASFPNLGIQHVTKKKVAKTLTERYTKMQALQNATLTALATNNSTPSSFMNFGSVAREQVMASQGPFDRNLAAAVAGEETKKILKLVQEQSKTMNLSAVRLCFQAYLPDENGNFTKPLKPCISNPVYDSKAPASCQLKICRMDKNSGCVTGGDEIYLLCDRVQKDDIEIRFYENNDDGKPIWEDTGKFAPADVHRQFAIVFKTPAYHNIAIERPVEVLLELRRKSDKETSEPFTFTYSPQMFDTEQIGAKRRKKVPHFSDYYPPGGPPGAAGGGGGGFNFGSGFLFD

Test [1] addresses T2, GST-Nv-NF-kB (Cys allele) (Nematostella vectensis, UniProt E5G601 2-411).
T2 sequence: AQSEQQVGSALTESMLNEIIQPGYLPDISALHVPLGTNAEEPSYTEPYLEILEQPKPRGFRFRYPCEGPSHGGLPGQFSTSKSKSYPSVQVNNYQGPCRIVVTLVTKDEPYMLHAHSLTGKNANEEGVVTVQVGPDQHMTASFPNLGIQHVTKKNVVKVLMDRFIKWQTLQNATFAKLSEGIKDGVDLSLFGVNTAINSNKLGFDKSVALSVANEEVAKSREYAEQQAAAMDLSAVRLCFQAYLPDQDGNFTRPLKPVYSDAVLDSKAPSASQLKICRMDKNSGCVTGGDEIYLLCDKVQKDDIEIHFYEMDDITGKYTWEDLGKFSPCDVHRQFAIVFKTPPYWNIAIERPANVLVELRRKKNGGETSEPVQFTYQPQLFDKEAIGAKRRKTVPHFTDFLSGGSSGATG

In another test the target is T3, GST-Co-NF-kB (Capsaspora owczarzaki, UniProt F1ARL5 200-546).
T3 sequence: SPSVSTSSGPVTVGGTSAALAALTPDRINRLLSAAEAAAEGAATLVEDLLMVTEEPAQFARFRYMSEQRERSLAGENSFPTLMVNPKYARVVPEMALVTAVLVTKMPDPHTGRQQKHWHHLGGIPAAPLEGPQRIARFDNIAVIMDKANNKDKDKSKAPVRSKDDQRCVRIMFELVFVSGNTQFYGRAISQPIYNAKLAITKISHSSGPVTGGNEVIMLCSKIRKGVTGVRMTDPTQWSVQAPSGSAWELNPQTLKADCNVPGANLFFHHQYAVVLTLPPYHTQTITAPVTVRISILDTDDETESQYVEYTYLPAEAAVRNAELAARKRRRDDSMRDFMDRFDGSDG

The target in the next test is T4, GST-Dm-Relish (Drosophila melanogaster, UniProt Q94527 99-473).
T4 sequence: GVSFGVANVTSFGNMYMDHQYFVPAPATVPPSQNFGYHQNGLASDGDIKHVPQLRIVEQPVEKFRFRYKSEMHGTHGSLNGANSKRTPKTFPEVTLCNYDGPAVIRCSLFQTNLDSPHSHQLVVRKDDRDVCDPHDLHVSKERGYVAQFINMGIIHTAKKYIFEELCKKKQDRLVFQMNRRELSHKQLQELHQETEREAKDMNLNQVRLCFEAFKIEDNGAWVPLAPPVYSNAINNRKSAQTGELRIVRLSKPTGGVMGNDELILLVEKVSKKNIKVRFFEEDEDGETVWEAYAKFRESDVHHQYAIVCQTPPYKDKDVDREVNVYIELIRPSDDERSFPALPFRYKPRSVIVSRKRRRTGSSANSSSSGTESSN

In the next test the target is T5, GST-Aq-NF-kB (Amphimedon queenslandica, UniProt A9Y5G7 2-389).
T5 sequence: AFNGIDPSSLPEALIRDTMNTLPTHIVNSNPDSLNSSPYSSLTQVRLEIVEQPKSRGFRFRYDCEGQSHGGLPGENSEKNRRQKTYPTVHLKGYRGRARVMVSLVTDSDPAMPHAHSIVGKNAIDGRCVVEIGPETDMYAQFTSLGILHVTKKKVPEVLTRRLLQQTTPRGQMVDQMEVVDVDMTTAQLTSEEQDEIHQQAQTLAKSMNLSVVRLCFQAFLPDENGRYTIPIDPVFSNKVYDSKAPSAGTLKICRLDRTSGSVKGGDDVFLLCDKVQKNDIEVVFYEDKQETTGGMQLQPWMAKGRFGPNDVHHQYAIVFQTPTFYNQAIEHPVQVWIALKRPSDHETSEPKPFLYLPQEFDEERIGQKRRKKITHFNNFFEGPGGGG

On to “CCGATTAACATCAATTTTTCCCATGATGTTAATCGGGTCTTGATTCGCTTGACGCTGCTG”, for which the binding signal in the test with GST-Ap-NF-kB RHD was 2.62 z-score; in test [1], 4.2 z-score; in the test with GST-Co-NF-kB it was 5.21 z-score; with GST-Dm-Relish, 1.64 z-score; with GST-Aq-NF-kB, 3.27 z-score.
For “CCGATTAACATCACGAGATTCCCTGATGTTAATCGGGTCTTGATTCGCTTGACGCTGCTG” the same measures were 3.03 z-score, 3.39 z-score, 2.52 z-score, 1.75 z-score and 3.38 z-score.
For “CCGATTAACATCAGAGTCCCCCCTGATGTTAATCGGGTCTTGATTCGCTTGACGCTGCTG” the same measures were 5.97 z-score, 5.02 z-score, 7.33 z-score, 5.14 z-score and 4.89 z-score.
As for “CCGATTAACATCAGGGGGTAAAATGATGTTAATCGGGTCTTGATTCGCTTGACGCTGCTG”, the binding signal with GST-Ap-NF-kB RHD is 4.43 z-score; in test [1], 4.2 z-score; in the test with GST-Co-NF-kB, 8.57 z-score; with GST-Dm-Relish it was 3.24 z-score; with GST-Aq-NF-kB, 4.16 z-score.
The like results for “CCGATTAACATCAGGGAATATAATGATGTTAATCGGGTCTTGATTCGCTTGACGCTGCTG” were, in that order, 3.2 z-score, 3.59 z-score, 3.13 z-score, 1.66 z-score and 3.14 z-score.
The like results for “CCGATTAACATCAGGGGGTGTAATGATGTTAATCGGGTCTTGATTCGCTTGACGCTGCTG” were, in that order, 3.57 z-score, 3.16 z-score, 3.87 z-score, 3.25 z-score and 3.21 z-score.
For “CCGATTAACATCAAGTTTTCCCATGATGTTAATCGGGTCTTGATTCGCTTGACGCTGCTG” the same measures were 2.53 z-score, 3.86 z-score, 4.78 z-score, 1.42 z-score and 2.83 z-score.
Take “CCGATTAACATCACGGAAACCCCTGATGTTAATCGGGTCTTGATTCGCTTGACGCTGCTG”: the binding signal with GST-Ap-NF-kB RHD is 5.32 z-score; in test [1] it was 4.37 z-score; with GST-Co-NF-kB, 2.13 z-score; in the test with GST-Dm-Relish, 7.12 z-score; in the test with GST-Aq-NF-kB, 5.38 z-score.
For “CCGATTAACATCACGAGTTTCCCTGATGTTAATCGGGTCTTGATTCGCTTGACGCTGCTG” the same measures were 3.04 z-score, 4.31 z-score, 3.63 z-score, 1.16 z-score and 3.88 z-score.
For “CCGATTAACATCAAGGGATTTCCTGATGTTAATCGGGTCTTGATTCGCTTGACGCTGCTG” the same measures were 5.46 z-score, 5.12 z-score, 1.32 z-score, 7.74 z-score and 6.44 z-score.
Consider “CCGATTAACATCACGGAGTTCCCTGATGTTAATCGGGTCTTGATTCGCTTGACGCTGCTG”, for which the binding signal with GST-Ap-NF-kB RHD was 2.6 z-score; in test [1], 1.63 z-score; with GST-Co-NF-kB it was 1.53 z-score; in the test with GST-Dm-Relish, 5 z-score; with GST-Aq-NF-kB, 4.63 z-score.
With “CCGATTAACATCAGATCTTCCCCTGATGTTAATCGGGTCTTGATTCGCTTGACGCTGCTG”, the binding signal came out at 4.63 z-score in the test with GST-Ap-NF-kB RHD; 6.25 z-score in test [1]; 7.3 z-score with GST-Co-NF-kB; 4.83 z-score with GST-Dm-Relish; 6.29 z-score in the test with GST-Aq-NF-kB.
The like results for “CCGATTAACATCACGGGACTCCCTGATGTTAATCGGGTCTTGATTCGCTTGACGCTGCTG” were, in that order, 5.53 z-score, 4.06 z-score, 1.53 z-score, 8.72 z-score and 5 z-score.
